Measurements from PubChem BioAssay AID624330 (Southern Research Specialized Biocontainment Screening …, 2012).
Among all 340,000 compounds or so, about 2,100 (0.62%) were called active.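 The calls were made as follows: active = first-screen hits whose inhibition reached a set limit at any dose in the follow-up dose series; inconclusive = inhibition above the set first-screen limit but never retested; inactive = the rest.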 The list is a sample of the results. Measured potencies and affinities stand elsewhere.

Target: Rac GTPase-activating protein 1 (Homo sapiens) (UniProt Q9H0H5)
Test: blockers of MgcRacGAP-driven Rac1 GTP hydrolysis – biochemical, ADP Hunter fluorescence, primary and confirmatory, confirmation (AID 624330);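 also: fluorescence reports GDP produced by GAP-driven GTP hydrolysis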
Settings: MgcRacGAP-stimulated Rac1 GTP hydrolysis, at 30 µM, stronger effect = higher value, GST-tagged Rac1 F28L mutant substrate

Chain of Rac GTPase-activating protein 1 (Homo sapiens) (Q9H0H5 whole entry, looked up): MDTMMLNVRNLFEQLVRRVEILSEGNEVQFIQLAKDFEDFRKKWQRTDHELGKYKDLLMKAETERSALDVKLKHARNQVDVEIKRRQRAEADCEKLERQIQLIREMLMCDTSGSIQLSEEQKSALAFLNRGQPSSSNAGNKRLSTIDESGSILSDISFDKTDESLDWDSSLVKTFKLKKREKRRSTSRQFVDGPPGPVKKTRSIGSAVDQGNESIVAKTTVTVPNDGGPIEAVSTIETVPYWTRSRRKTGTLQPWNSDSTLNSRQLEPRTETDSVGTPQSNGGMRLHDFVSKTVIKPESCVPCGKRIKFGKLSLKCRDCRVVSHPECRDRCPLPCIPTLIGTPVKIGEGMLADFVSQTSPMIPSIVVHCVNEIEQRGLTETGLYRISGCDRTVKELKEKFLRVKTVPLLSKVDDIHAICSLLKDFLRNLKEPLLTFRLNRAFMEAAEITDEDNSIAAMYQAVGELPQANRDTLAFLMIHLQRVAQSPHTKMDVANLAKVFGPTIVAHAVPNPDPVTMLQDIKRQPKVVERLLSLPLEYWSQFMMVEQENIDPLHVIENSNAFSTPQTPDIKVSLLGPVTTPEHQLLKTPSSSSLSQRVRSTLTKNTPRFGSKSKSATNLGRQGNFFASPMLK

inhibition, inactive:
CCOC(=O)CCNCC1COc2ccccc2O1 (centres undefined) 0.26%, CC(NC(=O)CCC(=O)NC(C)C1COc2ccccc2O1)C1COc2ccccc2O1 (centres undefined) 6.94%, COc1ccc2nc(NC(=O)CN(C)S(=O)(=O)c3cccs3)sc2c1 2.51%, Cc1c(C(=O)NC2CC(=O)N(c3ccc4c(c3)OCCO4)C2)cccc1[N+](=O)[O-] (centres undefined) 10.5%, O=S(=O)(Nc1ccc(-c2ccc(NS(=O)(=O)c3ccccc3)cc2)cc1)c1ccccc1 -20.9%, COc1ccc(NC(=O)C(Cl)=C(Cl)Cl)cn1 6.63%, COc1ccc(NC(=O)/C(Cl)=C(/Cl)S(=O)(=O)Cc2ccccc2)cn1 25.6%, COc1ccc(CS(=O)(=O)/C(Cl)=C(/Cl)C(=O)Nc2ccc(OC)nc2)cc1 19.4%, COc1ccc(NC(=O)Cc2ccccc2)cn1 3.42%, CC(C)(C)c1nnc2cccc(Cl)n12 0.67%, CCN1C(=O)[C@H]2[C@@H](c3ccc(-c4ccc(C(C)=O)cc4)c(OC)c3)N3CCCC[C@@]3(C(=O)OC)[C@H]2C1=O 5.29%, CCc1cc(=O)oc2cc(OC(C)C(=O)NCc3ccccn3)ccc12 (centres undefined) 7.67%, C/C(=N\NC(=O)c1ccc(NS(=O)(=O)c2cccs2)cc1)c1ccc(C(C)(C)C)cc1 8.43%, COCCNc1nc(CSc2ccccc2)nc2sc(C)c(C)c12 8.51%, COCCNCc1ccccc1 -2.56%, Cc1cc(C)cc(NC(=S)N2CCC(NC(=O)c3ccc(F)cc3)CC2)c1 4.86%, CCOc1ccc(NC(=O)C(NC(=O)C2CCC(C)CC2)C(C)C)cc1 (centres undefined) 8.67%, COc1cc(/C=C(\C#N)c2[nH]nc(N)c2C#N)cc(OC)c1O 0.59%, CCOc1cc(-c2cc(-c3ccccc3)nc(N)c2C#N)ccc1O 38.4%, CCCc1cc(-c2ccc(O)c(OCC)c2)c(C#N)c(N)n1 -0.99%, COc1cc(-c2cc(-c3ccc(F)cc3)nc(N)c2C#N)ccc1O 40.9%, COc1ccc(-c2cc(-c3ccc(O)cc3)nc(N)c2C#N)cc1OC 11.9%, CCOc1cc(-c2cc(-c3ccc(C)cc3)nc(N)c2C#N)ccc1O 16.3%, CCN(CC(=O)Nc1ccc(C#N)cc1)CC(=O)Nc1ccc2c(c1)OCCO2 4.07%, CCNC(=O)N1CCC(n2nccc2NC(=O)CCCc2ccccc2)CC1 6.88%, COc1ccccc1OCCC(=O)Nc1ccc2c(c1)OCO2 2.43%, C=CC[N+](C)(C)CCN1C(=O)C2C(c3ccccc3)C=CC(c3ccccc3)C2C1=O (centres undefined) -0.41%, C=CCC(NCc1ccco1)c1ccc(OC)c(OC)c1 (centres undefined) -6.08%, O=C(Oc1ccc2c(c1)OCC2=O)c1ccccc1 0.9%, O=c1oc(-c2cccc(S(=O)(=O)N3CCOCC3)c2)nc2ccccc12 13.7%, Cc1cccc(NC(=S)NC(=O)/C=C/c2ccccc2)n1 -2.63%, CC(C)(C)c1ccc(C(=O)NCC(=O)N2CCC3(CC2)NCCc2[nH]cnc23)cc1 11%, O=C(N/N=C/c1ccc[nH]1)c1ccccc1OCc1ccc(F)cc1 9.06%, Cc1cccc(/C=N\NC(=O)c2ccccc2-n2cccc2)c1 5.46%, O=C(N/N=C\c1ccc(O)c([N+](=O)[O-])c1)c1ccccc1-n1cccc1 -4.94%, O=C(N/N=C/c1ccc(Br)cc1)c1ccccc1-n1cccc1 10.6%, O=C(COc1ccccc1-c1ccccc1)N/N=C/c1ccc2ccccc2c1 6.35%, COc1cc(/C=N/NC(=O)c2ccccc2O)ccc1OCC(=O)Nc1ccccc1 14.4%, CCOc1cc(/C=N/NC(=O)c2cc(C)n(-c3ccc(F)cc3)c2C)ccc1O 16.4%, O=C(N/N=C\c1ccccc1)c1ccccc1-n1cccc1 6.39%, CC(=O)c1cccc(S(=O)(=O)NC2CCCCCC2)c1 1.69%, COc1ccc(C(C(=O)NC2CCCCC2)N(Cc2ccco2)C(=O)c2ccccn2)c(OC)c1 (centres undefined) 10.7%, CCCN(CCC)C(=O)c1ccc2c(c1)S(=O)(=O)c1ccccc1C2=O 6.12%, NC(=S)Nc1ccc(S(=O)(=O)c2ccc(NC(N)=S)cc2)cc1 10.8%, CC1(C)C(=O)OC(c2c3ccccc3cc3ccccc23)C(C)(C)C1=O (centres undefined) 1.71%, CC(NS(=O)(=O)c1cccc(S(=O)(=O)c2ccccc2)c1)C(=O)O (centres undefined) -5.11%, CCOC(=O)N1CCN(C(=O)c2cccc(S(=O)(=O)Nc3ccc(F)cc3)c2)CC1 4.83%, CCOC(=O)C1CCN(c2c(N3CCCC(C(=O)OCC)C3)c(=O)c2=O)CC1 (centres undefined) 4.65%, CN(C)CCNC(=O)c1onc(CSc2nc3ccccc3[nH]2)c1C(=O)NCCN(C)C 17.3%, Brc1ccc(-c2ccc(/C=N/Nc3nc4ccccc4[nH]3)o2)cc1 3.17%, COCCNC(=O)/C(C#N)=C/c1ccc(C(=O)O)cc1 0.25%, COc1cccc(C(=O)N2CCn3c2nc2ccccc23)c1 8.54%, O=C(Nc1nnc(C2CCCCC2)s1)C1CC(=O)N(c2ccc(F)cc2)C1 (centres undefined) 3.31%, COc1ccc(NC(=O)CSc2ccc3ccccc3c2)cc1S(=O)(=O)N1CCCCC1 8.21%, COc1ccc(/C=N/Nc2cc(C)nc3ccccc23)cc1 14.7%, COc1cccc2c(N/N=C/c3ccccc3)cc(C)nc12 11%, COc1cccc2c(N/N=C/c3ccc(O)c(O)c3)cc(C)nc12 27.1%, Cc1ccc2nc(C)cc(N/N=C/c3cccc(O)c3)c2c1 14.1%, N#Cc1nc(COc2ccc(F)cc2)oc1N1CCC(Cc2ccccc2)CC1 0.56%
